Compound activity from PubChem BioAssay.
This is a sample that favours compounds with a hit; in the whole collection about 19% have one here.
Shiga toxin inh: A qHTS for Small Molecule Inhibitors of Shiga Toxin. Vero cells, Shiga toxin protein synthesis inhibition reporter. inhibition, % at 38.7 µM. 290,000 compounds, 9.2% hits. AID 2315, 2010; in the data active = inhibition mostly above about 28%, no sharp cut-off; inactive = mostly below about 43%; note: 0% is about no effect
Pf growth 48h: Primary qHTS for delayed death inhibitors of the malarial parasite plastid, 48 hour incubation; P. falciparum luciferase growth in erythrocytes, 48 h; Potency, µM (top dose mostly 28.7 µM), for inactives: at the highest dose activity change, negative = inhibition, actives largely listed as inhibitors; 310,000 compounds, 5.9% hits; note: potency is the fitted concentration of half-maximal effect; % is set by controls: 0 for no effect and ±100 for the full control effect
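Compounds are pin-transferred into medium, infected erythrocytes (2% hematocrit, 0.1% parasitemia final) are added, and plates sit one parasite generation at 37 C in 5% CO2. Detection reagent is then added and luminescence measured.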
MARV entry inh: qHTS for inhibitors of binding or entry into cells for Marburg Virus | Marburg virus pseudotyped entry inhibition, cell reporter | AID 540276, 2011 | 300,000 compounds, 1.8% hits | Potency, µM (doses to about 37.8 µM), inactives show at the top dose activity change, negative = inhibition, usual class: inhibitors; calls by dose curve; tested in HEK293 cells; note: potency is the fitted concentration of half-maximal effect; % is set by controls: 0 for no effect and ±100 for the full control effect
Pf growth 96h: Primary qHTS for delayed death inhibitors of the malarial parasite plastid, 96 hour incubation. P. falciparum luciferase reporter growth, 96 h. Potency, µM (top dose mostly 28.7 µM), inactives show at the top dose activity change, negative = inhibition, most hits filed as inhibitors. 320,000 compounds, 6.9% hits; note: potency is the fitted concentration of half-maximal effect; % is set by controls: 0 for no effect and ±100 for the full control effect
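P. falciparum expressing integrated firefly luciferase grown in erythrocytes (2% hematocrit, 0.05% parasitemia final) with compounds for 96 hours at 37 C, 5% CO2. Growth inhibition read as loss of luminescence after adding luciferase detection reagent.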
Lassa entry inh: qHTS for Inhibitors of binding or entry into cells for Lassa Virus. Lassa virus pseudotype entry inhibition, cell reporter. Potency, µM (highest dose often 37.9 µM), inactives show at the highest dose activity change, negative = inhibition, most hits filed as inhibitors. 300,000 compounds, 1.2% hits. AID 540256, 2011; calls by dose curve; tested in HEK293 cells; note: potency is the fitted concentration of half-maximal effect; % is set by controls: 0 for no effect and ±100 for the full control effect; nearly all actives have a fitted effect of over 50% in size
Cycloheximide cs: Cycloheximide Counterscreen for Small Molecule Inhibitors of Shiga Toxin; cell reporter, cycloheximide protein synthesis inhibition counterscreen; max response, %; 300,000 compounds, 12% hits; AID 2314, 2010; in the data active = max response mostly above about 13%, no sharp cut-off; inactive = mostly below about 14%; note: read at 38.3 µM for the half of the compounds with a filed dose; 0% is about no effect
* hit, by the source's call; ? = inconclusive; nt = no result given; [ ] = another dose, or the depositor's remark. Unless noted, calls come from the whole dose curve; as a rule, active = well fitted inhibition curve with a large enough effect; inconclusive = small, poorly fitted or top-dose-only effect, or another doubt; inactive = no such curve, though single readings can be large or run the other way.

SMILES | Shiga toxin inh | Pf growth 48h | MARV entry inh | Pf growth 96h | Lassa entry inh | Cycloheximide cs
CC1(C(=O)NC(=S)NNC(=O)c2ccncc2)CCCCC1 | 16 | ? | ? | ? | 6% | -1
CC12C(=O)N(c3cccc4cccnc34)C(=O)C1C1C=CC2C1 (centres undefined) | -17 | nt | nt | 6.6µM* | nt | -4
Cc1ccc(C2CC2c2n[nH]c(=S)n2-c2ccc(C)cc2)cc1 (centres undefined) | -6 | -1% | -11% | nt | ? | 9
O=C(CCCC(=O)N1CCN(c2ccccc2F)CC1)c1ccccc1 | 59* | 86% | nt | ? | nt | 36*
COc1ccc(CCC(C)NCc2ccccc2OC)cc1 (centres undefined) | -11 | ? | nt | ? | nt | 1
Cc1nc2ccccc2n1CCN1CCOCC1 | 23 | 34% | 4%[46.1 µM] | 24% | -15%[46.1 µM] | 16
COc1ccc([C@@H]2CC(=O)c3c(O)cc(O[C@@H]4O[C@H](CO[C@@H]5O[C@@H](C)[C@H](O)[C@@H](O)[C@H]5O)[C@@H](O)[C@H](O)[C@H]4O)cc3O2)cc1O | 5 | 9% | nt | 67% | nt | 1
N#CC1C(C#N)N2CCCN2C1c1ccc(Cl)cc1 (centres undefined) | -2 | -1% | 3% | ? | 1% | -6
Cc1ccc(/C=C2\Oc3cc(OC(=O)N4CCOCC4)ccc3C2=O)cc1 | -7 | -2% | 3% | ? | 6% | -1
Cc1sc2nc3c(C(=O)N4CCCC4)cc(C(=O)c4ccccc4O)cn3c(=O)c2c1C | 17 | 13µM* | 0%[46.1 µM] | ? | ? | 0
COc1ccc(OC)c(-c2nnc3n2N=C(c2ccc(OC)c(OC)c2)CS3)c1 | 8 | 5.9µM* | nt | 3.3µM* | nt | -8
COc1cc(C(=O)NCCCCCC(=O)O)cc(OC)c1OC | -5 | -9% | 3% | 10%[5.75 µM] | nt | 10
CS(=O)(=O)c1sc(C(=O)NC(=O)Nc2cccc(C(F)(F)F)c2)c2c1C=CCC2 | -4 | 2.3µM* | nt | 14% | nt | -2
COc1ccccc1Nc1ccc(NC(=O)c2cccc([N+](=O)[O-])c2C)cc1 | 55* | ? | nt | -17% | nt | 30*
CSc1snnc1-c1ccccc1 | -1 | ? | ? | 11% | 10%[46.1 µM] | 3
COc1ccc(C(=O)Nc2ccc(Cl)cc2C(=O)N2CCCC(C)C2)cc1OC (centres undefined) | -8 | 2% | ? | ? | 4% | -4
CCc1ccc(/C(C)=N/Nc2cc(Cl)nc(C)n2)cc1 | 13 | 2% | -23% | 15% | ? | -1
O=C(NCCNS(=O)(=O)c1ccccc1Cl)c1cc(OCC(F)(F)F)ccc1OCC(F)(F)F | -9 | ? | -1% | 12µM* | 9% | -5
Cc1nc2cc(NC(=O)Nc3nccs3)ccc2n1C | 35* | 121% | ? | nt | 13µM* | 22*
COc1cccc(OCC(=O)N2CCN(C)CC2)c1 | 53* | 41% | -3% | -12% | 19% | 35*
CCCCCn1c(=O)[nH]c2cc(C(=O)NCCCN(CC)CC)ccc2c1=O | -1 | -25% | -27% | ? | -4% | -4
O=C(O)CC12CSc3[nH]c(=O)sc3C1c1ccccc1OC2=O (centres undefined) | 3 | nt | nt | -19% | nt | 4
OC(COc1ccc(Cl)cc1)CN1CCC(Cc2ccccc2)CC1 (centres undefined) | 14 | -14% | nt | ? | nt | -9
C/C(=C\C(=O)c1ccccc1)Nc1ccc(Br)c(Cl)c1 | 98 | 60% | -2% | 66% | nt | 23*
COc1ccc(NC(=O)CNS(=O)(=O)c2ccc3nc(C)sc3c2)c(OC)c1 | 22 | 15% | 16% | -22% | 0% | 1
CS(=O)(=O)N1N=C(c2ccco2)CC1c1ccccc1Cl (centres undefined) | 20 | -19% | -2%[46.1 µM] | -7% | 28%[46.1 µM] | -1
O=C(Cc1ccc(-n2c(=O)c3ccccc3n(Cc3ccccc3F)c2=O)cc1)NCC1CCCO1 (centres undefined) | -11 | -15% | -7% | 4.7µM* | 4% | -2
O=C(C1CCN(S(=O)(=O)N2CCC3(CC2)OCCO3)CC1)N1CCc2ccccc2C1 | -10 | nt | ? | 5.2µM* | 1% | -2
